D1 antag = Antagonist of Human D 1 Dopamine Receptor: qHTS; AID 504652, 2011; actives 3.2% (n = 360,000); activity change, negative = inhibition, % at 10 µM; HEK293 TREx D1 cells, calcium flux, dopamine EC80; stronger effect = lower value; in the data active = activity change below about -30%
Target sequence (P21728 whole entry, looked up): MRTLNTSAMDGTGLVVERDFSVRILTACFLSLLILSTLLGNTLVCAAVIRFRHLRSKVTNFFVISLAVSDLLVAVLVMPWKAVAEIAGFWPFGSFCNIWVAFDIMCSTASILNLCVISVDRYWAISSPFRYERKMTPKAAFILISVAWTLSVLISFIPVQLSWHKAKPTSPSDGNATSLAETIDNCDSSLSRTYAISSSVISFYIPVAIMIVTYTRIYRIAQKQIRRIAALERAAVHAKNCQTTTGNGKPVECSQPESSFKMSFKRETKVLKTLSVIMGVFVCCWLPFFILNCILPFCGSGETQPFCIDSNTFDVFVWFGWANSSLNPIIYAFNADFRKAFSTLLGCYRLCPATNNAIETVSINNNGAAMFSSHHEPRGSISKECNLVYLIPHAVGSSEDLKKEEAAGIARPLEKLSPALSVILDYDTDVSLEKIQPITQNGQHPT
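Tetracycline-induced HEK293 T-REx cells with force-coupled D1 receptor were loaded with a no-wash calcium dye. Compound was added after a 10 s baseline and read kinetically for 180 s; EC80 dopamine was then added and calcium flux followed another 180 s.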
D1 potentiator = Potentiators of Human D1 Dopamine Receptor: qHTS | D(1A) dopamine receptor (Homo sapiens), P21728 | HEK293 TREx D1 cells, calcium flux, dopamine EC20 potentiation | potentiation, % at 10 µM | actives 0.036% (n = 360,000); in the data active = potentiation above about 30%
D1 agonist = Allosteric Agonists of the Human D1 Dopamine Receptor: qHTS; activation, % at 2 µM; HEK293 T-REx D1 cells, calcium flux, agonist mode; D(1A) dopamine receptor (Homo sapiens), P21728; actives 1% (n = 360,000)
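Tetracycline-induced HEK293 TREx D1 cells, force-coupled to calcium signalling, were dye-loaded with a no-wash calcium kit. Compound was pin-added after a 10 s baseline. Fluorescence was read kinetically at 1 cycle/s for 180 s, with calcium rises flagged as agonism.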
TRHR ag = qHTS for Small Molecule Agonists and Allosteric Enhancers of Human TRH Receptor: Primary Screen for Agonists. activation, % at 2 µM. TRHR cells, calcium flux fluo-8, FDSS agonist mode. actives 0.18% (n = 360,000). AID 493084, 2011
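Steps: seed TRHR cells overnight; add fluo-8 no-wash Ca dye, RT 30 min–1.5 h; record 10 s baseline; pin-transfer compounds; monitor fluorescence 1 cycle/s for the agonist window. Calcium increases flag candidate agonists.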
TRHR enhancer = qHTS for Small Molecule Agonists and Allosteric Enhancers of Human TRH Receptor: Primary Screen for Enhancers | actives 0.66% (n = 360,000) | enhancement, % at 2 µM | Thyrotropin-releasing hormone receptor (Homo sapiens), P34981 | TRHR cells, fluo-8 calcium fluorescence, EC20 TRH enhancement; in the data active = enhancement above about 30%
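Enhancer read-out: after compound pinning and an initial kinetic agonist-mode read, an EC20 of TRH (10 nM final) was injected and fluo-8 calcium signal (Ex 480/Em 530) followed at 1 s/cycle for 100 cycles in TRHR-expressing cells.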
A number is an active result; – = inactive; · = no result shown; ! = not confirmed by another sample. Only some compounds are listed: those with a hit (about 4.7% of all), similar ones and a draw of the others. Cut-off read from the data, not from the text of the source, unless noted: active = activation above about 30%; inactive = the rest.

SMILES | D1 antag | D1 potentiator | D1 agonist | TRHR ag | TRHR enhancer
COc1ccc(N2CCN(c3ncnc4c3nnn4Cc3ccccc3Cl)CC2)cc1 | -41.8 | – | – | – | –
CCOc1ccc(CN2CCN(c3ncnc4sc5c(c34)CC(C)CC5)CC2)cc1 (stereo not drawn) | -33 | – | – | – | –
Cc1ccc(NC(=O)CSc2nc3ccc(NC(=O)c4ccco4)cc3s2)c(C)c1 | – | – | – | – | –
Cc1ccc(C(=O)c2sc(Nc3ccccc3F)c(S(=O)(=O)c3ccccc3)c2N)c(C)c1 | – | – | – | – | –
Cc1ccc(CCNC(=O)C2CCCN(S(=O)(=O)c3c(C)nn(C)c3C)C2)cc1 (stereo not drawn) | – | · | – | – | –
O=C(Cc1ccc(-n2cccc2)cc1)NCc1cccs1 | -34 | – | – | – | –
O=C(CCN1CCN(c2ccccc2F)CC1)Nc1cccc(F)c1 | -43.2 | – | – | – | –
CC(=O)Nc1cc(C(=O)NCc2ccc(F)cc2)ccc1Sc1ccc(C)cc1 | -39 | – | – | – | –
C/C(=N\NC(=O)c1nnn(-c2nonc2N)c1-c1ccc2c(c1)OCO2)c1ccccc1 | – | – | 34 | – | –
O=C(Nc1cccnc1)c1cc2nc(C3CC3)cc(C(F)(F)F)n2n1 | -31 | – | – | – | –
Cc1nc2nncn2c(NCc2ccc(Cl)cc2)c1C | -34 | – | – | – | –
CCCC(=O)Nc1ccc2c(c1)Cc1ccccc1-2 | -38 | – | – | – | –
Cc1cc(OCc2cc(C(=O)N(C)CCCN3CCOCC3)no2)cc(C)c1Cl | – | – | 35 | – | –
COc1ccc(NC(=O)CSc2nc3c(oc4ccccc43)c(=O)n2-c2ccc(C)c(C)c2)cc1 | – | – | – | – | –
COC(=O)CCCC(=O)N1CCCC(C(=O)c2ccc(-c3ccccc3)cc2)C1 (stereo not drawn) | -30 | – | – | – | –
COc1ccc(N2CCN(C(=O)c3ccccc3Br)CC2)c([N+](=O)[O-])c1 | -48.6 | – | 37.6 | – | –
Cn1c(=O)c(=O)n(C)c2cc(S(=O)(=O)N3CCCC3C(=O)Nc3cccc(F)c3)ccc21 (stereo not drawn) | – | – | – | – | –
COc1ccc(CN2CCN(C(=O)c3ccc(S(=O)(=O)N4CCCCCC4)cc3)CC2)cc1F | – | – | – | – | –
CCc1cccc(C)c1NS(=O)(=O)c1ccc(-n2cccn2)cc1 | -47.1 | – | – | – | –
O=C(CCCCn1c(=O)c2ccccc2n(Cc2ccccc2Cl)c1=O)NCc1ccc2c(c1)OCO2 | – | – | – | – | –
N#Cc1c(C(F)(F)F)cc(-c2ccccc2)nc1SCc1nc(N)nc(N2CCOCC2)n1 | – | – | 70 | – | –
C=CCSC1=N/C(=C\c2cccnc2)C(=O)N1c1ccc(OC)cc1 | -54 | – | – | – | –
COc1cc2c(cc1OC)C(C1C(=O)CCCC1=O)N(C(=O)CCl)CC2 (stereo not drawn) | – | – | – | – | –
CCOC(=O)c1cnc2c(C)c(Cl)ccc2c1Nc1ccc(N2CCOCC2)cc1 | – | – | – | – | –
O=S(=O)(c1ccc(Cl)cc1)N1CCN(S(=O)(=O)c2ccc3c(c2)OCCO3)CC1 | – | – | – | – | –
SMILES | D1 antag | D1 potentiator | D1 agonist | TRHR ag | TRHR enhancer
CCOc1ccc(-n2c(=O)c3c4c(sc3n(Cc3cccc(C)c3)c2=O)CCCC4)cc1 | – | – | – | – | –
COc1ccccc1N(C)S(=O)(=O)c1ccc(C(=O)Nc2ncc(C)s2)cc1 | – | – | – | – | –
CC(=O)N1CCCc2cc(S(=O)(=O)N3CCC(C(=O)Nc4c(C)cccc4C)CC3)ccc21 | – | – | – | – | –
COC(=O)C(C)NC(=O)N1CCN(c2nnc(C)c3c(C)n(-c4ccc(Cl)cc4)nc23)CC1 (stereo not drawn) | – | – | – | – | –
Cc1ccc(C)c(Cn2c(C3CC(=O)N(c4ccccc4C)C3)nc3ccccc32)c1 (stereo not drawn) | – | – | – | – | –
COCc1ccc(C(=O)N2CCCC(C(=O)c3ccc(SC)cc3)C2)s1 (stereo not drawn) | -36 | – | – | – | –
Cc1cccc(C)c1NC(=O)c1ccc2c(c1)N(Cc1cccc(Cl)c1)C(=O)c1ccccc1S2=O (stereo not drawn) | – | – | – | – | 33.0
O=C(NCc1ccco1)c1ccc(S(=O)(=O)N2CCCc3ccccc32)cc1 | -32 | – | – | – | –
CCCNC(=O)C1CCC(Cn2c(=O)c3sccc3n(CC(=O)NCc3cccc(OC)c3OC)c2=O)CC1 (stereo not drawn) | – | – | – | – | –
O=C(c1ccco1)N1N=C(C2CCCCC2)CC1(O)C(F)(F)F (stereo not drawn) | -38.3 | – | – | – | –
CCOc1ccccc1Nc1ncnc2c1cnn2-c1ccc(C)cc1 | -41 | – | – | – | –
O=C(COc1ccccc1C(=O)Nc1ccccc1)NCCc1ccccc1 | – | – | – | – | –
CCN1CCC(N(Cc2cccc(OC)c2)C(=O)Nc2cccc(C)c2C)CC1 | – | – | – | – | –
CN(CC(=O)Nc1ccc(N2CCOCC2)cc1)C(=O)c1cc(F)c(F)cc1Cl | -41.9 | – | – | – | –
O=C1c2ccccc2C(=O)N1CCCCN(C(=O)c1cc([N+](=O)[O-])cc([N+](=O)[O-])c1)c1ccc(Cl)cc1 | -51 | – | – | – | –
Cc1ccc(S(=O)(=O)NCCCCCC(=O)NC(C)(C)CO)cc1 | – | – | – | – | –
O=C(C1CCCN(S(=O)(=O)c2cccc3nsnc23)C1)N1CCN(c2ccccc2)CC1 (stereo not drawn) | – | – | – | – | –
COc1ccccc1N(C)S(=O)(=O)c1ccc(C(=O)Nc2nccs2)cc1 | -66.5 | – | – | – | –
Cc1cccc(NC(=O)Cn2cc(C(=O)C3CCCCC3)c3ccccc32)c1 | -30 | – | – | – | –
CCCN1C(=O)C(Cc2nc3ccccc3c(=O)n2-c2cccc(C)c2)c2ccccc21 (stereo not drawn) | – | – | – | – | –
CCN(CC)c1ccc2cc(C(C)=O)c(=O)oc2c1 | – | – | 145.9 | 66.5 | –
C[N+](C)(C)CC/C=C1/c2ccccc2CSc2ccccc21 | – | – | – | – | –
CC1C(c2ccccc2)N(C)C(c2ccccc2)C(C)C1(O)C#Cc1ccccc1 (stereo not drawn) | – | – | – | – | 39
Cc1ccc(-c2noc(-c3ccoc3C)n2)cc1 | – | – | 104 | – | –
COCCCNC(=O)C1CCN(c2nc3ccc(C)cc3[nH]2)CC1 | -55.5 | – | – | – | –
COc1ccc(CCNc2nc(SCc3ccccc3Cl)nc3ccccc23)cc1OC | – | – | – | – | –
CCn1c(C(=O)Nc2ccccc2C(=O)OC)cc2sc(Cl)cc21 | – | – | – | – | –
Cc1cc(C)c(OCCOCCN2CCN(C)CC2)c(Cl)c1 | – | – | – | – | –
COc1cc(/C=C(\C#N)C(=O)c2c[nH]c3ccccc23)cc(OC)c1O | – | – | 45.2 | – | –

High-throughput results (PubChem)
